Test results reported in PubChem BioAssay.
Results filed as inconclusive are left out. The source made the active and inactive calls.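 How the source made its calls, unless noted: active means Her2 level under about 52% in both replicate screens, with viability over 70% of control (limit read from the data); inconclusive means Her2 under the limit in one screen only, or viability under 70%; inactive means Her2 level above the set limit.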

How the values were obtained:
[1] = Her2 expression decrease, cell viability multiplex – SKBR3 breast tumor cells, AlphaScreen, ATP viability, primary screen (AID 461); conditions: SKBR3 Her2 protein level, 18-24 h, measured here: SKBR3 viability, ATP luminescence, at 10 µM;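 on Her2 level: lower value means less Her2 protein in the cells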;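 on viability: percent of carrier control wells set as 100% viability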
[2] = molecular target: Receptor tyrosine-protein kinase erbB-2 (Homo sapiens) (UniProt P04626); experiment: as above; conditions: 18-24 h, at 10 µM, stronger effect = lower value
[3] = reduced viability of SK-BR-3 breast cancer cells – cell-based, 24 h, human, pilot screen (AID 572;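 active means viability at or below 10% of carrier control in both of two separate runs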;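 further: compound exposure lasted between 18 and 24 h rather than exactly 24 h; 100% = carrier-treated control wells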); conditions: SK-BR-3 viability, CellTiter-Glo luminescence, at 10 µM, stronger effect = lower value
[4] = HUVEC growth inhibition – cell-based, human, primary screen (AID 575;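 active means viability at or below 30% in both replicate assays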;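 further: 100% = median of untreated cell wells with 0.1% DMSO on each plate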); conditions: HUVEC proliferation, CellTiter-Glo luminescence, 72 h; at 10 µM; stronger effect = lower value
[5] = H69AR cell proliferation blockers – human, duplicate replicates, primary screen (AID 580;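 active means viability at or under a set limit in both replicates, limit being median viability minus 3 SD, cut at about 48% in these data, passing the limit was not always enough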;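 further: 100% = mean luminescence of untreated wells and 0% = no signal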); conditions: H69AR lung tumor cells viability, ATP luminescence, 72 h; at 10 µM; stronger effect = lower value
[6] = MRP1 drug-resistance reversers in H69AR cells – cell-based, doxorubicin co-treatment, pilot screen (AID 601;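 active means viability loss from added drug above about 55%, and viability with drug at most 40%, in both replicates, limit read from the data, passing the limit was not always enough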); conditions: CellTiter-Glo, 72 h, at 10 µM; for differential viability (reversal): stronger effect = higher value
[7] = yeast transport mutant growth inhibition pilot in 384-well plates, post-Golgi transport modulator project (AID 636; in the data active means inhibition above about 31%); conditions: absorbance 615 nm, about 18 h, stronger effect = higher value
[8] = growth suppression of yeast trafficking mutant, preliminary HTS, modulators of trafficking downstream of Golgi apparatus project, 1536-format plate, OD 615 nm (AID 637; in the data active means inhibition above about 30%); conditions: yeast transport mutant growth, absorbance 615 nm, 18 h; stronger effect = higher value
[9] = S. cerevisiae growth inhibition in permissive medium (OD615), pilot counter-assay for S. cerevisiae lifespan shortening project, permissive growth control (AID 705;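 active means growth inhibition above 25% in both replicates, a cutoff set 3 SD above the mean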); conditions: OD615, 24 h, at 10 µM, stronger effect = higher value
[10] = S. cerevisiae growth inhibition in restrictive medium, OD615, pilot screen, restrictive growth control, yeast lifespan reduction project (AID 706;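 active means growth inhibition above a set limit, 3 SD over mean compound inhibition, in both replicates, cut at about 43% in these data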;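 further: modified DeaD lifespan yeast strain shifted to restrictive glucose medium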); conditions: OD615, 48 h, at 10 µM, stronger effect = higher value
[11] = doxorubicin toxicity protection in MRP-1 cells – H69AR cells, CellTiter-Glo, duplicate, MRP-1 activator project, pilot screen (AID 807;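 active means viability increase at or above a cutoff of the median across tested compounds plus 3 SD, cut at about 8.5% in these data, passing the limit was not always enough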;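 further: compound pretreatment 18-22 h then 72 h combined with doxorubicin; 0% = doxorubicin alone and 100% = vehicle without doxorubicin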); conditions: H69AR viability with doxorubicin, CellTiter-Glo luminescence; at 10 µM; stronger effect = higher value
[12] = viability of HCT116 without oncogenic beta-catenin – human colon tumor cells, pilot screen (AID 823;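 active means cell viability at or below a set limit in both duplicate runs, the limit being the all-compound median minus 4 SD, cut at about 23% in these data, passing the limit was not always enough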;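 further: 0% = wells killed by 20 µM Hyamine and 100% = untreated DMSO cell wells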); conditions: HCT116 beta-catenin knockout viability, CellTiter-Glo, 60 h; at 10 µM; stronger effect = lower value
[13] = viability of PTEN-null HCT116 cells – cell-based, HCT116 clonal line, CellTiter-Glo, pilot screen (AID 824;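 active means viability at or below 27.92% in each of two runs, the all-compound median minus 4 SD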;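 further: 0% = 20 µM Hyamine control and 100% = vehicle cell control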); conditions: HCT116 PTEN-deleted viability, 60 h, at 10 µM, stronger effect = lower value
[14] = RAM pathway blockade in budding yeast – dse1pr::URA3 reporter, 5-FOA selection, pilot screen (AID 869;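 active means inhibition over a set limit, the all-compound mean plus 3 SD, in both replicate runs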;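 further: 0% = DMSO wells with no growth and 100% = 10 µM 1-NA-PP1 with full growth; RAM network block rescues cells from 5-FOA so hits raise OD615 growth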); conditions: S. cerevisiae dse1pr::URA3 5-FOA growth, OD615, 2 d; at 10 µM; stronger effect = higher value; strain carries analog-sensitive mutant Cbk1 kinase
[15] = RAM signaling pathway blockade in yeast – S. cerevisiae, Pdr1DBD-CYC8 efflux-inhibited sensitized strain, primary screen (AID 1298;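 active means RAM network inhibition above 8.4% in each of two replicates, 3 SD over the compound average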;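 further: 0% = DMSO untreated cells without growth and 100% = 10 µM 1-NA-PP1 full growth; higher means more yeast growth rescued from 5-FOA killing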); conditions: S. cerevisiae cbk1-as DSE1-URA3 strain, 5-FOA growth OD615, 2 d; at 50 µM; stronger effect = higher value
[16] = H69AR cells + 2 uM doxorubicin, measured here: viability with 2 uM doxorubicin, stronger effect = lower value
[17] = H69AR cells, compound alone cytotoxicity

Receptor tyrosine-protein kinase erbB-2 (Homo sapiens), sequence (P04626 whole entry, looked up): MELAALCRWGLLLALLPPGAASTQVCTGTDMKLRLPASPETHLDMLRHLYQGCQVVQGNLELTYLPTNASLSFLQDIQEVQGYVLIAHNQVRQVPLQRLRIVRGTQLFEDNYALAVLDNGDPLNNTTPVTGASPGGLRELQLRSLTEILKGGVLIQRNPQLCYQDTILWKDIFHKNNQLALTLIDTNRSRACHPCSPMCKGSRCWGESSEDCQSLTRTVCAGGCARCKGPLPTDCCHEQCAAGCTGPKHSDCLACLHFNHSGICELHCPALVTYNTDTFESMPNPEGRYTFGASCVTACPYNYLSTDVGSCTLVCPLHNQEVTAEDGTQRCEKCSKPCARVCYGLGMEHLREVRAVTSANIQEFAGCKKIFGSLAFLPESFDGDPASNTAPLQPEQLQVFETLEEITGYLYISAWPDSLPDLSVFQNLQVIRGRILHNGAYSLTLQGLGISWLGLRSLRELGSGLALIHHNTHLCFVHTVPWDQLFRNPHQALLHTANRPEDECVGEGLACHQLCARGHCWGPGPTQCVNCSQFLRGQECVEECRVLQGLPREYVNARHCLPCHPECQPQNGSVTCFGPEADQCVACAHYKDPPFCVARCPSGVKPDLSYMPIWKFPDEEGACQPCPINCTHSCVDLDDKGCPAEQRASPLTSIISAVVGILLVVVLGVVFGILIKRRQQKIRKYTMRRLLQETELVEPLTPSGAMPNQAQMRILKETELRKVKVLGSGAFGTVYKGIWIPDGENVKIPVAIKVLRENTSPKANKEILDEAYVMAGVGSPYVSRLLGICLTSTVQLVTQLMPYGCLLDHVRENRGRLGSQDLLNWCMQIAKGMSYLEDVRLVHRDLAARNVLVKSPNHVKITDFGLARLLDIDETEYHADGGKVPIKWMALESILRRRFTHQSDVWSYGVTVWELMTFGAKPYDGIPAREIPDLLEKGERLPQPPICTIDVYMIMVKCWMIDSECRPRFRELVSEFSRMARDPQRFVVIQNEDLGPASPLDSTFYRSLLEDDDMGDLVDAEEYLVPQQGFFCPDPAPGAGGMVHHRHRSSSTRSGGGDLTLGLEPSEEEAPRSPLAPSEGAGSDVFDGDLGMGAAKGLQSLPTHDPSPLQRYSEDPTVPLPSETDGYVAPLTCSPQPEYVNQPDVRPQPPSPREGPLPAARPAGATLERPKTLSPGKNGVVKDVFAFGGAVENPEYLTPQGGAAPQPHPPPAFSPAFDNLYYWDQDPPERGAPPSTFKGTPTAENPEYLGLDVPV

CC(=O)c1ccc(OCC(O)CN2CCN(CCO)CC2)cc1 (stereo not drawn)
100%: viability [6, 16]
96.3%: viability [6, 17]
inactive: Her2 level [2] 112% | viability [3] 116% | viability [4] 99.2% | viability [5] 96.3% | differential viability (reversal) ([6]; H69AR cells + 2 uM doxorubicin) -3.92% | inhibition [7] -5.73% | inhibition [8] 2.33% | growth inhibition [9] -1.98% | growth inhibition [10] 4.8% | viability increase [11] 1.18% | viability [12] 99% | viability [13] 101% | inhibition [14] 1.13% | RAM network inhibition [15] 1.57%
116%: viability [1]

CCOC(=O)c1c(C)n(OCc2ccccc2)c2ccc3c(no[n+]3[O-])c12
52.9%: viability [6, 17]
inactive: Her2 level [2] 78.5% | viability [3] 60% | viability [4] 64.8% | viability [5] 52.9% | differential viability (reversal) ([6]; H69AR cells + 2 uM doxorubicin) -14.2% | inhibition [7] -3.24% | inhibition [8] -2.95% | growth inhibition [9] -12.4% | growth inhibition [10] -11.1% | viability increase [11] -3.24% | viability [12] 62.8% | viability [13] 62.9% | inhibition [14] 1.99% | RAM network inhibition [15] 5.8%
67.1%: viability [6, 16]
60%: viability [1]

COC(=O)c1oc2ccc(Br)cc2c1NC(C)=O
94%: viability [1]
inactive: Her2 level [2] 81% | viability [3] 94% | viability [4] 96.1% | viability [5] 98.2% | differential viability (reversal) ([6]; H69AR cells + 2 uM doxorubicin) 3.47% | inhibition [7] -4% | inhibition [8] 1.33% | growth inhibition [9] -7.17% | growth inhibition [10] 0.76% | viability increase [11] 1.21% | viability [12] 102% | viability [13] 98.4% | inhibition [14] 0.08% | RAM network inhibition [15] 2.66%
94.7%: viability [6, 16]
98.2%: viability [6, 17]

O=C1CCCc2c1cc(C(=O)NCCCN1CCOCC1)c(=O)n2-c1ccc(Cl)cc1
97%: viability [1]
inactive: Her2 level [2] 95.5% | viability [3] 97% | viability [4] 89.9% | viability [5] 93.1% | differential viability (reversal) ([6]; H69AR cells + 2 uM doxorubicin) 10.6% | inhibition [7] -5.07% | inhibition [8] 0.83% | growth inhibition [9] -14.6% | growth inhibition [10] -19.1% | viability increase [11] -2.29% | viability [12] 100% | viability [13] 104% | inhibition [14] 1.44% | RAM network inhibition [15] 2%
93.1%: viability [6, 17]
82.5%: viability [6, 16]
